In PubChem BioAssay (NCI):
About 83,000 compounds went through this panel and 20% of them were active in at least one assay; those are over-represented in the sample as a whole.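 Step 1: grow cells in 96-well plates. Step 2: add test compound at a single concentration. Step 3: incubate 48 h. Step 4: record percent growth.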 Calls of active or inactive are those of the source. How the source made its calls: active means growth percent below 10; inactive means the rest.

Legend:
Assay in all cases: NCI-60 one-dose screen, 48 h (100 = growth as untreated, 0 = no growth, -100 = all killed)
Details in all cases: 10 µM unless noted
[1] = system: DU-145 prostate
[2] = system: K-562 leukemia
[3] = system: MALME-3M melanoma
[4] = system: MDA-MB-231 breast
[5] = system: RXF 393 renal
[6] = system: SF-268 CNS
[7] = system: SF-295 CNS
[8] = system: SF-539 CNS
[9] = system: UACC-257 melanoma
[10] = system: M14 melanoma
[11] = system: HCT-15 colon
[12] = system: HT29 colon
[13] = system: SNB-75 CNS
[14] = system: SNB-19 CNS
[15] = system: U251 CNS
[16] = system: PC-3 prostate
[17] = system: SK-MEL-5 melanoma
[18] = system: UACC-62 melanoma
[19] = system: LOX IMVI melanoma
[20] = system: SK-MEL-28 melanoma

Measured: growth

O=Cc1c[nH]c2ccc(-c3csc4ccccc34)cc12
active: [2] 8.16% | [7] -22.6%
inactive: [1] 80% | [3] 44.4% | [4] 45.7% | [5] 45.3% | [6] 44.5% | [8] 30.9% | [9] 39.3% | [10] 23.5% | [11] 29% | [12] 16.5% | [13] 39.9% | [14] 34.3% | [15] 25.2% | [16] 61.9% | [17] 61% | [18] 34% | [19] 39.5% | [20] 69.8%

COc1cccc(-c2nn(-c3ccccc3)cc2-c2ccnc(NCCCNC(=O)c3ccc(F)cc3)c2)c1
inactive: [1] 65.5% | [2] 16.9% | [3] 48.2% | [4] 51.3% | [5] 56.3% | [6] 53.7% | [7] 36.5% | [8] 68.3% | [9] 42.3% | [10] 20.3% | [11] 24.9% | [12] 11.7% | [13] 46.2% | [14] 67.2% | [15] 36.4% | [16] 27.1% | [18] 40.1% | [19] 55.7% | [20] 58.7%
active: [17] 6.09%

O=[N+]([O-])c1ccc(C2CC(c3ccccc3)=Nc3ccccc3S2)cc1 (stereo not given)
inactive: [1] 107% | [2] 32.4% | [3] 107% | [4] 101% | [5] 116% | [6] 98% | [7] 119% | [8] 101% | [9] 108% | [10] 104% | [11] 97.6% | [12] 97.4% | [13] 57.2% | [14] 85.8% | [15] 62.5% | [16] 88.1% | [17] 87.5% | [18] 84.7% | [19] 64.3% | [20] 116%

COc1ccc(/C=N/C2=C(C#N)C(c3ccc(OC)cc3)c3ccc4ccccc4c3O2)cc1 (stereo not given)
inactive: [1] 97.7% | [2] 23.4% | [3] 74.2% | [4] 53.5% | [5] 84.8% | [6] 77.2% | [7] 88.6% | [8] 79.5% | [9] 92.1% | [10] 69.7% | [11] 44.3% | [12] 123% | [13] 45.5% | [14] 80% | [15] 84.5% | [16] 70% | [17] 70.4% | [18] 57.8% | [19] 72.6% | [20] 79.7%

Cc1nc2ccccc2c(/C=C/c2ccc(Cl)cc2)c1C(=O)/C=C/c1ccc(F)cc1
inactive: [6] 48.6% | [7] 12.3% | [9] 15% | [13] 51.7% | [16] 20.4%
active: [1] -8.13% | [2] 5.45% | [3] -6.33% | [4] 1.67% | [5] -48.9% | [8] -61.2% | [10] 5.81% | [11] -15.4% | [12] 5.82% | [14] -26% | [15] -76.8% | [17] 8.11% | [18] 0.679% | [19] -90.3% | [20] -27.7%

COc1cc(/C=C/C(=O)c2c(C)nc3ccccc3c2C)ccc1OCCCN1CCN(C(=O)c2ccco2)CC1
inactive: [1] 91.4% | [2] 59.7% | [3] 68.3% | [4] 75.3% | [5] 74% | [6] 87.4% | [7] 78.3% | [8] 93.3% | [9] 62.4% | [10] 94.4% | [11] 76.2% | [14] 99% | [15] 77.9% | [16] 88.3% | [17] 33.5% | [18] 65.9% | [19] 81.9%
active: [12] 6.55% | [13] -70.5% | [20] -29%

CC1=C([Se]CC(OC(=O)[C@@H](CO)NC(=O)OC(C)(C)C)C(=O)NC(C)(C)C)C(=O)c2ccccc2C1=O (stereo not given in full)
active: [1] -71.1% | [2] -37% | [3] -64.9% | [4] -82.2% | [5] -86.2% | [6] -75.1% | [7] -37.4% | [8] -100% | [9] -87.1% | [10] -100% | [11] -74.1% | [12] -8.15% | [13] -100% | [14] -100% | [15] -95.2% | [16] -71.8% | [17] -98.2% | [18] -100% | [19] -96.4% | [20] -100%

O=C1/C(=C/c2ccc(F)cc2)C=C(c2ccccc2)N1CCc1ccccc1
active: [13] -10.5%
inactive: [1] 81.6% | [2] 71.4% | [3] 39.1% | [4] 57.5% | [5] 56.2% | [6] 74.2% | [7] 35.9% | [8] 79.5% | [9] 38.6% | [10] 46% | [11] 77.9% | [12] 63.2% | [14] 45.1% | [15] 46.9% | [16] 51.2% | [17] 73% | [18] 50.1% | [19] 70.7% | [20] 72.6%

C=C(C)[C@@H]1CC[C@]2(C(=O)NC3CCCCC3)CC[C@]3(C)[C@H](CC[C@@H]4[C@@]5(C)CCC(=O)C(C)(C)[C@@H]5CC[C@]43C)[C@@H]12
inactive: [1] 104% | [2] 84.2% | [3] 84.2% | [4] 87.4% | [5] 98.3% | [6] 94.3% | [7] 97.8% | [8] 96.1% | [9] 94.2% | [10] 97.7% | [11] 97.1% | [12] 85.7% | [13] 85.6% | [14] 84.2% | [15] 84.9% | [16] 60.1% | [17] 95.9% | [18] 76.9% | [19] 92.2% | [20] 97.1%

Cc1ccc(N(C(=O)CCc2c[nH]c3ccccc23)[C@H](C(=O)Nc2ccc(Cl)cc2)c2cccc([N+](=O)[O-])c2)cc1
inactive: [1] 81.6% | [2] 37.8% | [3] 99% | [4] 75.4% | [5] 95.7% | [6] 70.7% | [7] 105% | [8] 89.7% | [9] 90.1% | [10] 78.4% | [11] 70.7% | [12] 86.5% | [13] 84.1% | [14] 92.2% | [15] 78% | [16] 62.2% | [17] 75.9% | [18] 33.7% | [19] 45.1% | [20] 114%

NC(=N\N=C/c1ccccc1[N+](=O)[O-])/C(N)=N\N=C/c1ccccc1[N+](=O)[O-]
inactive: [1] 107% | [2] 101% | [3] 146% | [4] 107% | [5] 103% | [6] 99.7% | [7] 105% | [8] 97.2% | [9] 113% | [10] 111% | [11] 105% | [12] 103% | [13] 97.9% | [14] 106% | [15] 108% | [16] 102% | [17] 105% | [18] 108% | [19] 104% | [20] 118%

N=C(N)c1ccc(-c2ccc(-c3cncc4ccccc34)s2)s1
inactive: [9] 123%
active: [1] -90% | [2] -59.4% | [3] -59.1% | [4] -72.3% | [5] -74.9% | [6] -71.5% | [7] -81.3% | [8] -77.6% | [10] -76.8% | [11] -74.2% | [12] -77.1% | [13] -95.9% | [14] -54.8% | [15] -92.5% | [16] -80.8% | [17] -89.5% | [18] -64.5% | [19] -78.1% | [20] -69.7%

COc1ccc(-c2nc(SCCC(C)C)nc(N/N=C\c3cccc(Cl)c3)c2C#N)cc1
active: [13] 4.61%
inactive: [1] 85.4% | [2] 79.7% | [3] 111% | [4] 53% | [5] 87.5% | [6] 71.1% | [7] 55% | [8] 84.3% | [9] 87.3% | [10] 101% | [11] 82.2% | [12] 83.2% | [14] 76.2% | [15] 29.1% | [16] 83.7% | [17] 96% | [18] 89.6% | [19] 70.9% | [20] 112%

Cc1cc(Cl)nc(NCc2cc(Nc3ccnc4cc(Cl)ccc34)ccc2F)n1
inactive: [1] 52.3% | [2] 26.9% | [3] 77.2% | [4] 54.4% | [5] 61.2% | [6] 58.2% | [7] 69.5% | [8] 70.5% | [9] 64.2% | [10] 60.9% | [11] 11.7% | [13] 83.3% | [14] 80.6% | [15] 48.9% | [16] 52.7% | [17] 56.5% | [18] 70.7% | [19] 10.4% | [20] 94.1%
active: [12] 9.26%
